Data from PubChem BioAssay AID1259422 (The Scripps Research Institute Molecular Screening Center, 2018).
Among all 640,000 compounds or so, about 9,300 (1.5%) were called active. The list comes from a sample in which actives are over-represented; it also holds similar structures and randomly drawn compounds. Values without a mark were called inactive. Cut-off read from the data, not from the text of the source: active = inhibition above about 32%; inactive = the rest.

Experiment: TEAD-YAP interaction inhibition, primary screen, TEAD-YAP interaction inhibitor project, luminescence, HEK-TIYL cells (AID 1259422);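 note: 0% = median of test compound wells and 100% = reference inhibitor wells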
Settings: TEAD-Gal4/YAP UAS-luciferase luminescence, at 9.12 µM, stronger effect = higher value

SMILES | inhibition
Ic1ccc2ncnc(NCc3ccco3)c2c1 | 15.7%
COCCN(C(=O)CN1C(=O)c2ccccc2C1=O)C1(C(=O)Nc2ccccc2)CCCC1 | 4.63%
COc1ccc2cc(C)c3nn(CN4CCOCC4)c(=O)n3c2c1 | 1.32%
COc1ccccc1-n1cnc2cc(NC(=O)c3ccccc3)ccc21 | 38% (active)
CC(C)[C@@H](CO)Nc1ccc2ncc(-c3ccccc3F)n2n1 | 57.3% (active)
COc1ccc2oc(=O)c(S(=O)(=O)c3ccc(C)cc3)cc2c1 | 7.59%
O=C(NCCc1ccccc1)c1csc(Nc2ccccc2)n1 | -24.6%
Brc1ccc(N=c2oc3ccccc3cc2-c2nc3ccccc3[nH]2)cc1 | -86.1%
COc1ccc(C2C(C#N)=C(N)Oc3cc(C)n(Cc4ccco4)c(=O)c32)c(OC)c1 (stereo not drawn) | 6.86%
Cc1ccc(-c2cnn3c(NCCCN4CCOCC4)ccnc23)cc1C | 10.5%
O=C(Cc1ccc(Cl)c(Cl)c1)N1CCC(O)(c2ccccn2)CC1 | 0.43%
Cc1ccc(C(=O)C[n+]2cc(-c3ccccc3)n3c2CCCCC3)cc1 | 38.8% (active)
Cc1ncc(-c2ccc(F)cc2)c(C2CCCN(CCO)C2)n1 (stereo not drawn) | -9.4%
CC(=O)N1CCc2c(sc(NC(=O)CCSc3ccccc3)c2C(N)=O)C1 | 3.99%
COc1ccc(S(=O)(=O)N2CCc3ccccc3C2)cc1Cl | 14.1%
CCN1CCCC1CNC(=O)CSCc1nc(-c2ccccc2F)oc1C (stereo not drawn) | -9.37%
CCOC(=O)N1CCC(NC(=O)C2CC23CCN(CC2CC=CCC2)CC3)CC1 (stereo not drawn) | 11.9%
NC(=O)N/N=C/c1cn(-c2ccccc2)nc1-c1cc2ccccc2oc1=O | 40.6% (active)
CCCCC(=O)NC(c1ccc(OC)c(OC)c1)c1ccc2cccnc2c1O (stereo not drawn) | 89.2% (active)
Cc1cc2nc3[nH]c4ccccc4c3nc2cc1C | -33%

SMILES | inhibition
CCN(CC)CCCN(Cc1ccco1)C(=S)Nc1cc(C)c(Cl)cc1OC | 3.59%
Cc1cccc(-c2nc(-c3ccc(Cl)cc3)no2)c1 | -40.1%
Cc1cc(C)c(S(=O)(=O)N2CCOCC2)c(C)c1[N+](=O)[O-] | -0.25%
CS(=O)(=O)N(CC(=O)NCCC1=CCCCC1)c1ccc(OCc2ccccc2)cc1 | 5.23%
CCN1C(=O)/C(=C\c2ccc(OC)cc2)SC1=S | 6.61%
CCOC(=O)C1CCN(Cc2cccc([N+](=O)[O-])c2)CC1 | -8.78%
COc1cc(Nc2nc(NCc3nc4ccccc4[nH]3)c3ncn(C(C)C)c3n2)cc(OC)c1OC | 47.9% (active)
CCN(CC)c1ccc(NC(=O)c2ccccc2O)cc1 | -31.2%
CC(=O)Nc1ccc2nc(NC(=O)c3cc4cc([N+](=O)[O-])ccc4s3)sc2c1 | 16.6%
CCCOCc1c[nH]c(=O)[nH]c1=O | -4.81%
O=C(Nc1cccc2c1C(=O)c1ccccc1C2=O)c1ccc(F)cc1 | -2.6%
CNC(=O)c1ccccc1Nc1nc(Nc2ccc(-n3cnc(-c4ccc(C)nc4)n3)cc2)ncc1Cl | 8.52%
COc1ccc(C(=O)/C=C/Nc2ccccn2)cc1 | 53.5% (active)
COc1ccc(Nc2c(C#N)cnc3ccccc23)cc1Cl | 49.7% (active)
CCCn1c(=S)[nH]c2cc(C(=O)NCCN(CC)CC)ccc2c1=O | 12.2%
O=C(c1cccc(Cl)c1)N1CCN(c2ccc([N+](=O)[O-])c(N3CCOCC3)c2)CC1 | 13.5%
Cc1ccc(OCc2nc3ccccc3n2CC(=O)Nc2cc(C)on2)cc1 | -69.6%
CCOC(=O)c1ccccc1Nc1nc(-c2ccc(OC)cc2)no1 | 8.95%
CC(CCc1ccco1)NC(=O)C1CCN(c2nc3ccccc3n2C)CC1 (stereo not drawn) | 9.58%
CCc1cc(C)cc(OCC(O)Cn2c(C)nc3ccccc32)c1 (stereo not drawn) | 26.7%

SMILES | inhibition
Cc1ccc2sc(-c3ccc(NC(=O)C(C)C)cc3)nc2c1 | -16.9%
COc1cccc2c(=O)n(CC(=O)NCc3ccccc3)ccc12 | 38.8% (active)
O=C(c1cc(Cl)ccc1Cl)N1CCN(c2ccc(F)cc2)CC1 | 10.3%
O=C(COc1ccc([N+](=O)[O-])cc1)Nc1ccc2oc(-c3cccc(F)c3)nc2c1 | -7.11%
c1ccc(CNc2nc(N3CCN(c4ccccn4)CC3)nc3c2ncn3-c2ccsc2)cc1 | -1.71%
CCN1C/C(=C/c2ccc(NC(C)=O)cc2)C(=O)/C(=C/c2ccc(NC(C)=O)cc2)C1 | 77.6% (active)
CCc1ccc2c(c1)NC(=O)C2(CC)c1ccc2c(c1)OCO2 (stereo not drawn) | -7.41%
CCn1c(CNc2c(C)cccc2C)nnc1SCC(N)=O | -2.12%
O=C1c2ccccc2C(=O)N1c1cccc(Br)c1 | -1.81%
CN(C)CCNc1ccnc2c(-c3ccc(F)c(Cl)c3)cnn12 | -31.8%
Cc1ccc(Nc2nc(-c3ccc(Br)cc3)cs2)cc1Cl | -7.82%
CC(=O)Nc1ccc(NC(=O)CCCc2nc(-c3ccc(C(C)(C)C)cc3)no2)cc1 | 68.3% (active)
OC(CN1CCN(c2ccccc2F)CC1)Cn1nnnc1-c1ccccc1 (stereo not drawn) | 2.32%
O=C(Cn1c(=O)oc2cc(S(=O)(=O)NC3CCCC3)ccc21)N1CCCCCC1 | -0.34%
OCC1CCCN1c1nc(NC2CC2)c2ncn(-c3ccccc3)c2n1 (stereo not drawn) | -46.6%
COc1ccc(NC(=O)/C=C\c2cccc3ccccc23)c(OC)c1 | 2.51%
O=C(NCCc1ccsc1)Nc1ccccc1F | -29.3%
Cc1ccccc1CN1CCN2C(=O)[C@H](Cc3ccc(O)cc3)NC(=O)[C@H]2C1 | 0.18%
